The nature of assay [1]: P-glycoprotein substrates identified in KB-3-1 adenocarcinoma cell line, qHTS therapeutic library screen (AID 1346986).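 Also: potency is read from the fitted curve at half-maximal effect; potency is for cytotoxicity meaning loss of cell viability; nearly all actives have a fitted effect of over 60% in size.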 Put shortly:
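72 h cell-killing screen, 500 cells/well, CellTiter-Glo luminescence. Paired lines KB-3-1/KB-8-5-11; P-gp dependence checked by tariquidar co-treatment and HEK-293 MDR-19 versus empty-vector cells.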
In general terms: Quantitative high-throughput screening tests each substance at several concentrations.

Assay [2] in a line: P-glycoprotein substrates identified in KB-8-5-11 adenocarcinoma cell line, qHTS therapeutic library screen (AID 1346987). Also: nearly all actives have a fitted effect of over 65% in size. Also: potency is read from the fitted curve at half-maximal effect. The gist of the method: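 Luminescence from CellTiter-Glo, read 5 min after addition, quantified survival of KB-8-5-11 (P-gp-overexpressing) cells exposed to compounds for 72 h. AC50 was derived from concentration-response curves.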
A short description of assay [3]: Cytotoxicity counterscreen for inhibitors of SARS-CoV-2 cell entry (AID 1645845; calls by dose curve; also: nearly all actives have a fitted effect of over 50% in size). Put shortly:
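After a 15 min room-temperature ATPLite 1step step, luminescence reflected ATP remaining in HEK293-ACE2 cells exposed to compound for 1 h plus 48 h at 37 C, with percent activity set by cell and no-cell controls.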
For orientation: Counterscreens check selectivity or assay interference.

In assay [4] the target is Glutathione peroxidase 1 (Homo sapiens) (UniProt P07203). In words: Primary qHTS Assay for Inhibitors of Recombinant Selenoprotein Glutathione Peroxidase 1 (GPX1) (AID 1845191). Also: nearly all actives have a fitted effect of over 65% in size. Put shortly: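 GPX1 10 nM, GR 100 nM, GSH 1 mM, NADPH 0.5 mM, CHP 0.5 mM (final). 30-min cpd preincubation, RT. Ex340/Em450 read t=0, t=15 min.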
In assay [5] the target is Phospholipid hydroperoxide glutathione peroxidase GPX4 (Homo sapiens) (UniProt P36969). Kind of assay: Primary qHTS Assay for Inhibitors of Recombinant Selenoprotein Glutathione Peroxidase 4 (GPX4) (AID 1845192). Also: % is scaled to controls: 0 for no effect and ±100 for the full control effect; nearly all actives have a fitted effect of over 65% in size. Put shortly:
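qHTS, GR-coupled: GPX4 200 nM + cpd 30 min RT → GSH 1 mM, NADPH 0.5 mM, GR 100 nM → CHP 0.5 mM start; fluor 340/450 at t0 and t15 min; no-enzyme wells as control.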

Assay [6] in a line: qHTS drug screen for cell cycle checkpoint inhibitors in PARPi-resistant BRCA-mutant ovarian cancer cell lines. (AID 1963452; calls by dose curve). The following applies: PEO1/OlaR viability, CellTiter-Glo luminescence, 96 h, stronger effect = lower value. Put shortly: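 PEO1, PEO4 and PEO1/OlaR ovarian cancer cells, 600 per well, exposed 96 h at 37C to a dilution series. Viability read by CellTiter-Glo luminescence, normalized to DMSO and empty wells; activity summarized as Z-AUC.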

Assay [7] is described as follows: qHTS for Inhibitors of the Functional Ribonucleoprotein Complex (vRNP) of Lassa (LASV) Arenavirus: LASV Primary Screen - GLuc reporter signal (AID 1347082; calls by dose curve; tested in HEK293 reporter line; also: % is scaled to controls: 0 for no effect and ±100 for the full control effect; nearly all actives have a fitted effect of over 60% in size).
A short description of assay [8]: qHTS Assay for Identifying Gametocytocidal Compounds (AID 743244).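 Also: % is scaled to controls: 0 for no effect and ±100 for the full control effect; actives lower the fluorescent signal which means gametocytes are killed.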 The following applies: P. falciparum 3D7 stage III-V gametocytes, alamarBlue, 72 h; max response: stronger effect = lower value. The gist of the method:
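3D7 gametocytes, stages III–V, 20,000/well; cpd 72 h, 37 °C/5% CO2; + alamarBlue 24 h; fluor. Ex 525/Em 598.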

The nature of assay [9]: Drug repurposing screens with cells derived from glioblastoma tumor samples (AID 1345199). Also: % is scaled to controls: 0 for no effect and ±100 for the full control effect; nearly all actives have a fitted effect of over 40% in size. The following applies: GBM patient neurospheres viability, ATP luminescence, 48 h; Potency: tumour line A; series mostly up to 45.9 µM. Put shortly:
(§1)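 Primary testing used CD133+ neurospheres from four GBM patients, seven concentrations, 48 h exposure and ATP-based viability; confirmation added three slower-growing patient lines.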

A further assay has as its system astro. The description is as above. The following applies: viability, ATP luminescence, 48 h; series mostly up to 45.9 µM. The gist of the method: as §1
In assay [10] the target is Glucocorticoid receptor (Homo sapiens) (UniProt P04150). In words: qHTS assay for small molecule agonists of glucocorticoid receptor signaling (AID 588532; active = well fitted curve in the direction sought with a large enough effect in the signal ratio, with a control signal flat; the % refers to the signal ratio;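 also: 100% = dexamethasone at 0.1 µM and 0% = DMSO only wells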). The following applies: HeLa MMTV-bla, beta-lactamase ratio, agonist, 18 h; stronger effect = higher value; percent of dexamethasone control, DMSO zero. The gist of the method: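 Stimulation of a glucocorticoid response element-driven beta-lactamase gene was measured in HeLa cells. Responses were scaled between DMSO basal and 0.1 uM dexamethasone, then fitted for half-maximal stimulation.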

Assay [11] can be described thus: qHTS assay for small molecule agonists of retinoid X receptor alpha signaling (AID 588544; calls by dose curve;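 as to activation: 0% = DMSO basal wells and 100% = reference agonist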). The following applies: HEK293T RXRa-UAS-bla, beta-lactamase reporter, 18 h; 530 nm emission.
Assay [12] deals with Retinoic acid receptor RXR-alpha (Homo sapiens) (UniProt P19793). The description is as above.
Assay [13] concerns the target Thyroid hormone receptor beta (Homo sapiens) (UniProt P10828). In words: qHTS assay for small molecule agonists of thyroid hormone receptor beta signaling (AID 588545; calls by dose curve). Put shortly:
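Agonist-mode beta-lactamase reporter assay, HEK 293 cells, 2% charcoal/dextran FBS; cells plated 4 hrs, compound 18 hrs at 37 C, CCF4 2 hrs RT. Normalized to 10 nM T3 (100%) and DMSO (0%); Hill fit gives EC50, efficacy.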

Assay [14] in a line: qHTS assay for small molecule antagonists of retinoid X receptor alpha signaling (AID 588546; active = well fitted inhibition curve with a large enough effect in the signal ratio, with a control signal flat, not every such curve was filed as active; the % refers to the signal ratio;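 also: cells stimulated with 9-cis-retinoic acid as agonist; % is scaled to controls: 0 for no effect and ±100 for the full control effect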). The following applies: HEK293T RXRa-UAS-bla, beta-lactamase ratio, antagonist mode; measured here: W530 green channel, cytotoxicity proxy. Put shortly:
(§2)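 Beta-lactamase reporter inhibition, read as CCF4 fluorescence ratio (ex 405, em 460/530 nm) after 2 h at RT. HEK293T UAS-bla cells, 2500/well, were stimulated with 9-cis-RA at 500 or 100 nM final alongside test compound for 18 h at 37 C.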

In assay [15] the target is Retinoic acid receptor RXR-alpha (Homo sapiens) (UniProt P19793). Described as above. The following applies: HEK293T RXRa-UAS-bla, beta-lactamase ratio, antagonist mode. Put shortly:
as §2

The target of assay [16] is Luciferin 4-monooxygenase (Photinus pyralis) (UniProt P08659). Kind of assay: Biochemical firefly luciferase enzyme assay for NPC (AID 624030).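 Also: purified P. pyralis luciferase at 10 nM with luciferin and ATP substrate; 0% = DMSO and -100% = full luciferase inhibition by PTC124 control; nearly all actives have a fitted effect of over 70% in size.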 The gist of the method: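 Counter-screen for direct inhibition of the luciferase enzyme by approved-drug library compounds, run at 10 nM enzyme in 50 mM Tris acetate (final). Luminescence was read within 5 min of enzyme-buffer addition and normalized to PTC124 versus DMSO (0%).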

A short description of assay [17]: qHTS assay for small molecule activators of the nuclear factor-kappa B (NF-kB) signaling pathway (AID 651749; active = well fitted activation curve with a large enough effect in the signal ratio; the % refers to the signal ratio; also: % of control where 0% means no effect). The following applies: NF-kB-bla ME-180 cells, beta-lactamase FRET ratio, 16 h; activation: stronger effect = higher value. The gist of the method: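 Human ME-180 cervical cells with an NF-kB-bla construct; compounds added via 23 nL pin transfer, DMSO as vehicle; incubation 16 hr. Reporter activity measured by FRET disruption.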

Assay [18] concerns the target Peroxisome proliferator-activated receptor alpha (Homo sapiens) (UniProt Q07869). In words: qHTS assay for small molecule agonists of the peroxisome proliferator-activated receptor alpha (PPARalpha) signaling pathway (AID 651778). Also: % of control where 0% means no effect. The following applies: PathHunter PPARalpha complementation, chemiluminescence, 6 h; stronger effect = higher value. Put shortly: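 Cells plated at 2,000/well and held overnight at 37 C, 5% CO2, then compound added by pin tool for 6 hr; after PathHunter detection reagent and 60 min at room temperature, chemiluminescence from enzyme complementation was read.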

A short description of assay [19]: qHTS assay for small molecule agonists of the antioxidant response element (ARE) signaling pathway measured by Nrf2-dependant transcriptional activity (AID 720636; active = well fitted curve in the direction sought with a large enough effect in the repeat runs; an effect the other way counts as inactive or inconclusive;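 also: HepG2 cells with an ARE-driven luciferase reporter; % of control where 0% means no effect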). Put shortly:
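HepG2 ARE-luc reporter line, 1% dialyzed FBS; 6 hr attachment at 37 C, compound pinned in, 16 hr at 37 C/5% CO2; ONE-Glo, 30 min RT, luminescence read.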

Assay [20] can be described thus: qHTS assay for cell viability of HEK293 cells (AID 743288). Also: % is scaled to controls: 0 for no effect and ±100 for the full control effect; nearly all actives have a fitted effect of over 50% in size. The following applies: ATP luminescence (CellTiter-Glo), 18 h; max response: stronger effect = lower value. Put shortly:
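Readout is luciferase-coupled ATP content (CellTiter-Glo luminescence, 30 min room temperature) as a measure of metabolically competent cells. Parental HEK293 cells were plated 5 h or more before compound addition, then treated 18 h at 37 C.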

Assay [21] in a line: qHTS assay for cell viability of the p53RE-bla HCT-116 cell line (AID 743292). Also: % is scaled to controls: 0 for no effect and ±100 for the full control effect; nearly all actives have a fitted effect of over 55% in size. The gist of the method: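 Luminescent ATP quantitation (CellTiter-Glo) served as the viability read-out; reagent was added after 16 h compound exposure at 37 C and read after 30 min at room temperature. Cells: p53RE-bla HCT-116, 4,000 per well.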
Assay [22] is described as follows: Primary qHTS for Huh7 cytotoxicity: counterscreen for inhibitors of MERS-S pseudotyped particle cell entry (AID 1479147; calls by dose curve). The following applies: outcome: dose series up to 57.1 µM unless noted.
A short description of assay [23]: Primary qHTS for inhibitors of MERS-S pseudo-typed particle cell entry (AID 1479149; calls by dose curve; also: nearly all actives have a fitted effect of over 60% in size).
Assay [24] is described as follows: Primary qHTS for Vero E6 cytotoxicity: counterscreen for inhibitors of SARS-S pseudo-typed particle cell entry (AID 1479150; calls by dose curve). The following applies: outcome: dose series up to 57.1 µM unless noted.
The nature of assay [25]: Primary qHTS to identify inhibitors of SARS-CoV-2 cell entry (AID 1645846; calls by dose curve; also: nearly all actives have a fitted effect of over 45% in size). The following applies: activity change, negative = inhibition: at 57.1 µM (top of the series) unless noted. Put shortly:
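Entry measured by luciferase signal 48 h after adding SARS-CoV-2-S pseudotyped MLV particles to HEK293-ACE2 cells preincubated 1 h with compounds. Normalisation: bald particles and spike particles.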

For assay [26], the target named is Nuclear receptor subfamily 1 group I member 2 (Rattus norvegicus) (UniProt Q9R1A7). In words: qHTS assay for small molecule activators of the rat pregnane X receptor (rPXR) signaling pathway (AID 651751; call rule not given here; also: 0% is about no effect). The following applies: rPXR reporter cells, luciferase (One-Glo), 24 h.
The nature of assay [27]: qHTS assay for small molecule activators of the human pregnane X receptor (PXR) signaling pathway (AID 720659; call rule not given here; also: 0% is about no effect).
Assay [28] is described as follows: Primary qHTS for inhibitors of nuclear receptor binding SET domain protein 2 (NSD2) in an isogenic RCH-ACV NSD2 p.E1099K mutant (9B) (AID 1645876). Also: potency is read from the fitted curve at half-maximal effect; nearly all actives have a fitted effect of over 70% in size.
The nature of assay [29]: Primary qHTS for inhibitors of nuclear receptor binding SET domain protein 2 (NSD2) in an RCH-ACV wild type WT cells (2C) (AID 1645877). Also: potency is read from the fitted curve at half-maximal effect; nearly all actives have a fitted effect of over 70% in size.

Records with an inconclusive call do not appear. Active and inactive are the calls of the source. Unless noted, calls follow the shape of the dose curve; as a rule, active = well fitted curve in the direction sought with a large enough effect; inconclusive = small, poorly fitted or top-dose-only effect, or another doubt; inactive = no such curve, though single readings can be large; an effect the other way counts as inactive or inconclusive.

Chain of Glutathione peroxidase 1 (Homo sapiens) (P07203 whole entry, looked up): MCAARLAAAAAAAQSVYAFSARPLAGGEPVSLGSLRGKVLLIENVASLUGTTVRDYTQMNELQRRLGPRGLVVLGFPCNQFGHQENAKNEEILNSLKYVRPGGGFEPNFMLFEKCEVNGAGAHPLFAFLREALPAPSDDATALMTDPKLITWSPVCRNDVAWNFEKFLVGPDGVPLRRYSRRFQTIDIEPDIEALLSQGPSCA
Chain of Retinoic acid receptor RXR-alpha (Homo sapiens) (P19793 whole entry, looked up): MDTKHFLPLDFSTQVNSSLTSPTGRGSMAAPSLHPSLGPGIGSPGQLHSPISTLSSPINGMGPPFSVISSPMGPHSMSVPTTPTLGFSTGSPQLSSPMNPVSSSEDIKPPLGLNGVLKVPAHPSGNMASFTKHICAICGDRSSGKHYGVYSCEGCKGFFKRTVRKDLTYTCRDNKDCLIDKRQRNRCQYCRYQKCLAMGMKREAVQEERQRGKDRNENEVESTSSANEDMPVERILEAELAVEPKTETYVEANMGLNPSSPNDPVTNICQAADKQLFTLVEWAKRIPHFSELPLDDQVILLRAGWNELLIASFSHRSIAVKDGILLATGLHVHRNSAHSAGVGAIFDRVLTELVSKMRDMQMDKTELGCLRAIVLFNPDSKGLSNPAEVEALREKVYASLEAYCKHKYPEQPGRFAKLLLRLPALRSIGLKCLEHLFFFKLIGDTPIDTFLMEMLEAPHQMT
Chain of Glucocorticoid receptor (Homo sapiens) (P04150 whole entry, looked up): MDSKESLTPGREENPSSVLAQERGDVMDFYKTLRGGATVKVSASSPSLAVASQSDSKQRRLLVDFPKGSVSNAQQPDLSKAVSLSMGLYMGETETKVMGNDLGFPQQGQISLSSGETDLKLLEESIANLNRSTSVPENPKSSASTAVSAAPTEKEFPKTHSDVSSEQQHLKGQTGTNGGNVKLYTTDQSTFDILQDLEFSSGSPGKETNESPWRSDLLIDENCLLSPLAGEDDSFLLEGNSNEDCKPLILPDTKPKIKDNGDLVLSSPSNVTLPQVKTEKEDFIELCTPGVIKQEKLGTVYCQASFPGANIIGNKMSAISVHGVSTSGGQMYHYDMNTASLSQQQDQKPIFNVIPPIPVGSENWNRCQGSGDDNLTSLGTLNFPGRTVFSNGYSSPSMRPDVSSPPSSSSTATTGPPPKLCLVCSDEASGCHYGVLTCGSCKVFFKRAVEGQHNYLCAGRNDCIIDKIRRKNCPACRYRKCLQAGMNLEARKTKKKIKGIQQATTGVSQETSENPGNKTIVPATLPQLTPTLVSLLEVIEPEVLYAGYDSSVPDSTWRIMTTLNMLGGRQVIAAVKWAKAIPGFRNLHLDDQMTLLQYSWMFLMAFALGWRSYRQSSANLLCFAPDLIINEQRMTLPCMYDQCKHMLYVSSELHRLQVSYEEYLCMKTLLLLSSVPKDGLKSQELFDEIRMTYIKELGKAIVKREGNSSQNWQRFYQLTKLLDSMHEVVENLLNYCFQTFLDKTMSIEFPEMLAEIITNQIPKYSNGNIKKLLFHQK
Chain of Phospholipid hydroperoxide glutathione peroxidase GPX4 (Homo sapiens) (P36969 whole entry, looked up): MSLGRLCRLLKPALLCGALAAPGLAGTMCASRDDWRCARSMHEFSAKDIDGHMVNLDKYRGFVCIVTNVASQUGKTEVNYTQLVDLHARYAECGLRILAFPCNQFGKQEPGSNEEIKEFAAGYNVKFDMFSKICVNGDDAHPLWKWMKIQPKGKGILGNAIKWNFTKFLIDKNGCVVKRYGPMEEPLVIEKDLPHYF
Chain of Thyroid hormone receptor beta (Homo sapiens) (P10828 whole entry, looked up): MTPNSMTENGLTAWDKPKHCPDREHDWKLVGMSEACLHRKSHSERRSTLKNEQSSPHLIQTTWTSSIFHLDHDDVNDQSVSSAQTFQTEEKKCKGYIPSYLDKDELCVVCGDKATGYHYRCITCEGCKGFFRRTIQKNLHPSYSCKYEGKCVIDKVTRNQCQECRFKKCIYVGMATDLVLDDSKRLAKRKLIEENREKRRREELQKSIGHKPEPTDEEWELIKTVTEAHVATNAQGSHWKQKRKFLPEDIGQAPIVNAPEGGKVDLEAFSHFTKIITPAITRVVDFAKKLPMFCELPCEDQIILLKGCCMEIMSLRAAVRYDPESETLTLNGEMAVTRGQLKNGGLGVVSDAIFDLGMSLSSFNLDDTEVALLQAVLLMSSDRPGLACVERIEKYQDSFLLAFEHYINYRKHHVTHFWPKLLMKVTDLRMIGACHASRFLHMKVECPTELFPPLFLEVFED
Chain of Luciferin 4-monooxygenase (Photinus pyralis) (P08659 whole entry, looked up): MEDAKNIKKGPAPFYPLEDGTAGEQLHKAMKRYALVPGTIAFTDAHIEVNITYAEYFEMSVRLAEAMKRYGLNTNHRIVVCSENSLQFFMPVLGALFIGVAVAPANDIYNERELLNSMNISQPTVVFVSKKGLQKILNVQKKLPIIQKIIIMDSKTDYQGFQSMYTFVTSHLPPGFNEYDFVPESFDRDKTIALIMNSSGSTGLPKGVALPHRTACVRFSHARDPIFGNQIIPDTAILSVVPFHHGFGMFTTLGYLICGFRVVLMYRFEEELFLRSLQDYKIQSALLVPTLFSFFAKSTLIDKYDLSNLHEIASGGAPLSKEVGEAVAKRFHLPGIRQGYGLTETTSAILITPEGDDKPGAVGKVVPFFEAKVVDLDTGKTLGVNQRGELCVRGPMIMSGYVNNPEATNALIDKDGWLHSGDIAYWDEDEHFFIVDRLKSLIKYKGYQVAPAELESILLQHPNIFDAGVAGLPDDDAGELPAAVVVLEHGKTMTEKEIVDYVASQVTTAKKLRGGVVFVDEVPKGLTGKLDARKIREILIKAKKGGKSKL
Chain of Nuclear receptor subfamily 1 group I member 2 (Rattus norvegicus) (Q9R1A7 whole entry, looked up): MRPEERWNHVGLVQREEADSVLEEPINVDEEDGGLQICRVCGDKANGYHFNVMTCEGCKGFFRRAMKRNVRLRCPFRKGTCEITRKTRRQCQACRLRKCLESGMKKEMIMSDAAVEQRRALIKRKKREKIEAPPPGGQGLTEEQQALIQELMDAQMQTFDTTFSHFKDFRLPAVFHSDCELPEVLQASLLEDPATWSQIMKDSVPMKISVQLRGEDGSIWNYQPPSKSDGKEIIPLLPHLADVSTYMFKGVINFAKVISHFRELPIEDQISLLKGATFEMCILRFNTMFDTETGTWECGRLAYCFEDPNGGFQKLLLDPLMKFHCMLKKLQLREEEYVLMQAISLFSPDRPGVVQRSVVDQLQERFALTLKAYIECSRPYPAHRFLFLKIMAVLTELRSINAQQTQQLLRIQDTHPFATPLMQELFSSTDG
Chain of Peroxisome proliferator-activated receptor alpha (Homo sapiens) (Q07869 whole entry, looked up): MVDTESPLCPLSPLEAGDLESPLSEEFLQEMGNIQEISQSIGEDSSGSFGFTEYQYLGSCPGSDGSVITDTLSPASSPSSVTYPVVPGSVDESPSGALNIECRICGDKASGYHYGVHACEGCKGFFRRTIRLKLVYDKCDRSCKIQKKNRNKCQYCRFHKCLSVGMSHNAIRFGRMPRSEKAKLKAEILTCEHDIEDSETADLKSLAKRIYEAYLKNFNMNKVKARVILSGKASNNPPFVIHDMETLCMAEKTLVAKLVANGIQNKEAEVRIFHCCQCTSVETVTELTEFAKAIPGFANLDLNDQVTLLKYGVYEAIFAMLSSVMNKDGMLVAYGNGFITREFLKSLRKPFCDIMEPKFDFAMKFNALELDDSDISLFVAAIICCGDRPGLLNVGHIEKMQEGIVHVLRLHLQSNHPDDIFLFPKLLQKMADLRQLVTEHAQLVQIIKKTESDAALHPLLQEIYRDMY

`COc1cc2c(cc1F)C(c1ccccc1Cl)=Nc1c(n[nH]c1C)N2`: the Potency was 2.06 µM (active) in [1] and 1.3 µM (active) in assay [2]. Besides, the Potency entry in [3], in assay [4] and in assay [5] was “inactive” throughout. The Z-AUC in [6] was -0.71 (inactive); in assay [6] (measured here: PEO1 parental Z-AUC) it was -0.883; in [6] (measured here: PEO4 Z-AUC), -0.718.
Turning to `Oc1ccc([C@@H]2Oc3ccc(O)cc3[C@@H]3CCC[C@@H]32)cc1`, the Potency result in assay [7] is “inactive”.
Consider `CC(=O)O[C@@]12CO[C@@H]1C[C@H](O)[C@@]1(C)C(=O)[C@H](O)C3=C(C)[C@@H](O)C[C@@](O)([C@@H](OC(=O)c4ccccc4)C12)C3(C)C` (some centres not stated), for which the Potency entry in assay [7] was “inactive”.
Turning to `C[C@@H](N)C(=O)c1ccccc1`, in assay [8], the max response is -12.7% (inactive). The Potency result (in [2]; in assay [9]; with astro) was “inactive” throughout.
For the compound `COC(=O)c1cc(O)cc(OC)c1Oc1cc(C)cc(O)c1C(=O)O`, the Potency result in assay [7] is “inactive”.
As to `OCCN(CCO)CCO`, the results for the activation in [10] and in assay [17] were -3.04% (inactive) and -1.09% (inactive), respectively. Besides, the max response in assay [11] is -6.39%; in assay [14], -16.2%; in assay [15], -4.54% (inactive); in [18], -0.143% (inactive); in assay [8], 5.27% (inactive); in assay [20] it was -0.515% (inactive). Moreover, in assay [26], the max response was -1.5% (inactive). For the same compound, the result in assay [12], in assay [21], in assay [22], in [24] and in assay [27] was inactive. Moreover, the Potency result in assay [13], in assay [16], in assay [19], in assay [2], in assay [23] and in [3] was “inactive” each time. Besides, the Potency result (in [4]; in assay [9]; in the assay on astro) was “inactive” throughout. In addition, the activity change, negative = inhibition in assay [25] is -24%.
`c1ccc2c(c1)Sc1ccccc1N2C[C@@H]1CN2CCC1CC2`: the max response in assay [8] is -2.33% (inactive). Also, the Potency result (in [9]; in the assay with astro) was “inactive” in each case.
For the compound `C#C[C@]1(OC(=O)CCCCCC)CC[C@H]2[C@@H]3CCC4=CC(=O)CC[C@@H]4[C@H]3CC[C@@]21C`, in [8], the max response was -5.44% (inactive). Besides, the Potency in assay [2] is 20.6 µM (active).
Take `COCC1OC(=O)c2coc3c2C1(C)C1=C(C3=O)C2CCC(=O)C2(C)CC1OC(C)=O` (configuration not stated): the Potency in assay [1] was 20.6 µM (active); in [28], 3.66 µM (active); in assay [29] it was 1.3 µM (active).
